Measurements taken from the supplement of paper PMC12282887.
± gives the standard deviation of the averaged measurements.

Key:
Experiment in all cases: promoter activity interaction Z-score (Lux/OD deviation from empty-vector control); higher = stronger promoter induction by the compound
[1] = test system: E. coli BW25113 acrABp lux reporter
In short: (§1)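 Every compound was given at four 1:2 dilutions, in biological duplicates, to E. coli BW25113 carrying low-copy luxCDABE promoter reporters in wild-type or single-gene deletion backgrounds. Growth in 40 µl LB Lennox in 384-well plates at 37°C was followed by OD600 and luminescence readings every 30 min for 12 h, integrated over 0–8 h for wild type and 1–9 h for deletion strains, with wells below 10% of the median growth value excluded. Scores are Z-transformed residuals of growth-normalised luminescence fitted against a control.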

[2] = test system: E. coli BW25113 micFp lux reporter
In short: as §1

[3] = test system: E. coli BW25113 ompFp lux reporter
In short: as §1

[4] = test system: E. coli BW25113 robp lux reporter
In short: as §1

[5] = test system: E. coli BW25113 soxSp lux reporter
In short: as §1

[6] = test system: E. coli BW25113 tolCp lux reporter
In short: as §1

[7] = 2.6 µg/ml, genetic background: wild type
[8] = 2.6 µg/ml, genetic background: ΔmarA
[9] = 2.6 µg/ml, genetic background: Δrob
[10] = 2.6 µg/ml, genetic background: ΔsoxS
[11] = 5.3 µg/ml, genetic background: wild type
[12] = 5.3 µg/ml, genetic background: ΔmarA
[13] = 5.3 µg/ml, genetic background: Δrob
[14] = 5.3 µg/ml, genetic background: ΔsoxS
[15] = 10.6 µg/ml, genetic background: wild type
[16] = 10.6 µg/ml, genetic background: ΔmarA
[17] = 10.6 µg/ml, genetic background: Δrob
[18] = 10.6 µg/ml, genetic background: ΔsoxS
[19] = 21.1 µg/ml, genetic background: wild type
[20] = 21.1 µg/ml, genetic background: ΔmarA
[21] = 21.1 µg/ml, genetic background: Δrob
[22] = 21.1 µg/ml, genetic background: ΔsoxS

CC(=O)N[C@H]1[C@@H](O[C@@H]2O[C@H](CC(O)[C@H]3O[C@@H](n4ccc(=O)[nH]c4=O)[C@H](O)[C@@H]3O)[C@H](O)[C@H](O)[C@H]2NC(=O)/C=C/CC(C)C)O[C@H](CO)[C@@H](N)[C@@H]1O (stereo partly specified) [Tunicamycin]
promoter activity interaction Z-score [1, 7]: 0.13 ± 0.29
promoter activity interaction Z-score [1, 8]: -0.0876 ± 0.12
promoter activity interaction Z-score [1, 9]: -0.143 ± 0.18
promoter activity interaction Z-score [1, 10]: -0.217 ± 0.36
promoter activity interaction Z-score [1, 11]: -0.0561 ± 0.2
promoter activity interaction Z-score [1, 12]: -0.914 ± 0.2
promoter activity interaction Z-score [1, 13]: -0.22 ± 0.25
promoter activity interaction Z-score [1, 14]: -0.179 ± 0.21
promoter activity interaction Z-score [1, 15]: 0.0358 ± 0.052
promoter activity interaction Z-score [1, 16]: 0.615 ± 0.22
promoter activity interaction Z-score [1, 17]: -0.243 ± 0.0041
promoter activity interaction Z-score [1, 18]: -0.426 ± 0.35
promoter activity interaction Z-score [1, 19]: -0.24 ± 0.063
promoter activity interaction Z-score [1, 20]: -0.0177 ± 0.64
promoter activity interaction Z-score [1, 21]: -0.332 ± 0.11
promoter activity interaction Z-score [1, 22]: -0.769 ± 0.066
promoter activity interaction Z-score [2, 7]: 0.395 ± 0.012
promoter activity interaction Z-score [2, 8]: 0.0327 ± 0.17
promoter activity interaction Z-score [2, 9]: 0.0339 ± 0.11
promoter activity interaction Z-score [2, 10]: 0.164 ± 0.031
promoter activity interaction Z-score [2, 11]: 0.157 ± 0.33
promoter activity interaction Z-score [2, 12]: -0.0548 ± 0.095
promoter activity interaction Z-score [2, 13]: 0.115 ± 0.13
promoter activity interaction Z-score [2, 14]: -0.136 ± 0.086
promoter activity interaction Z-score [2, 15]: -0.104 ± 0.25
promoter activity interaction Z-score [2, 16]: 0.0656 ± 0.17
promoter activity interaction Z-score [2, 17]: 0.0163 ± 0.13
promoter activity interaction Z-score [2, 18]: -0.276 ± 0.12
promoter activity interaction Z-score [2, 19]: -0.663 ± 0.012
promoter activity interaction Z-score [2, 20]: -0.0908 ± 0.024
promoter activity interaction Z-score [2, 21]: -0.359 ± 0.073
promoter activity interaction Z-score [2, 22]: -0.569 ± 0.028
promoter activity interaction Z-score [3, 7]: -0.448 ± 0.043
promoter activity interaction Z-score [3, 8]: -0.515 ± 0.43
promoter activity interaction Z-score [3, 9]: -0.684 ± 0.075
promoter activity interaction Z-score [3, 10]: -0.00783 ± 0.5
promoter activity interaction Z-score [3, 11]: -0.405 ± 0.21
promoter activity interaction Z-score [3, 12]: -0.484 ± 1.3
promoter activity interaction Z-score [3, 13]: -0.656 ± 0.73
promoter activity interaction Z-score [3, 14]: 0.307 ± 0.49
promoter activity interaction Z-score [3, 15]: -0.305 ± 0.016
promoter activity interaction Z-score [3, 16]: -0.602 ± 0.0081
promoter activity interaction Z-score [3, 17]: -0.783 ± 0.28
promoter activity interaction Z-score [3, 18]: -0.819 ± 0.56
promoter activity interaction Z-score [3, 19]: -0.675 ± 0.34
promoter activity interaction Z-score [3, 20]: -0.947 ± 0.57
promoter activity interaction Z-score [3, 21]: -0.245 ± 0.018
promoter activity interaction Z-score [3, 22]: -1.09 ± 0.71
promoter activity interaction Z-score [4, 7]: -0.274 ± 0.39
promoter activity interaction Z-score [4, 8]: -0.38 ± 0.41
promoter activity interaction Z-score [4, 9]: -0.03 ± 0.92
promoter activity interaction Z-score [4, 10]: -0.268 ± 0.31
promoter activity interaction Z-score [4, 11]: 0.0974 ± 0.18
promoter activity interaction Z-score [4, 12]: -1.07 ± 0.12
promoter activity interaction Z-score [4, 13]: 0.0652 ± 0.47
promoter activity interaction Z-score [4, 14]: 0.323 ± 0.16
promoter activity interaction Z-score [4, 15]: -0.167 ± 0.13
promoter activity interaction Z-score [4, 16]: -0.402 ± 0.074
promoter activity interaction Z-score [4, 17]: -0.108 ± 0.64
promoter activity interaction Z-score [4, 18]: -0.846 ± 0.13
promoter activity interaction Z-score [4, 19]: -0.06 ± 0.16
promoter activity interaction Z-score [4, 20]: 0.217 ± 0.25
promoter activity interaction Z-score [4, 21]: -0.865 ± 0.29
promoter activity interaction Z-score [4, 22]: -1.32 ± 0.15
promoter activity interaction Z-score [5, 7]: -0.153 ± 0.24
promoter activity interaction Z-score [5, 8]: -0.163 ± 0.076
promoter activity interaction Z-score [5, 9]: -0.181 ± 0.11
promoter activity interaction Z-score [5, 10]: -0.281 ± 0.17
promoter activity interaction Z-score [5, 11]: -0.207 ± 0.12
promoter activity interaction Z-score [5, 12]: -0.432 ± 0.03
promoter activity interaction Z-score [5, 13]: -0.396 ± 0.41
promoter activity interaction Z-score [5, 14]: -0.473 ± 0.0061
promoter activity interaction Z-score [5, 15]: -0.362 ± 0.15
promoter activity interaction Z-score [5, 16]: -0.417 ± 0.065
promoter activity interaction Z-score [5, 17]: -0.286 ± 0.13
promoter activity interaction Z-score [5, 18]: -0.66 ± 0.33
promoter activity interaction Z-score [5, 19]: -0.651 ± 0.052
promoter activity interaction Z-score [5, 20]: -0.805 ± 0.022
promoter activity interaction Z-score [5, 21]: -0.856 ± 0.24
promoter activity interaction Z-score [5, 22]: -1.4 ± 0.29
promoter activity interaction Z-score [6, 7]: 0.117 ± 0.23
promoter activity interaction Z-score [6, 8]: 0.186 ± 0.86
promoter activity interaction Z-score [6, 9]: 0.627 ± 0.57
promoter activity interaction Z-score [6, 10]: -0.42 ± 1.2
promoter activity interaction Z-score [6, 11]: 0.292 ± 0.33
promoter activity interaction Z-score [6, 12]: 0.228 ± 1.2
promoter activity interaction Z-score [6, 13]: 0.351 ± 0.028
promoter activity interaction Z-score [6, 14]: -0.0491 ± 0.37
promoter activity interaction Z-score [6, 15]: 0.145 ± 0.28
promoter activity interaction Z-score [6, 16]: -0.36 ± 0.22
promoter activity interaction Z-score [6, 17]: 0.607 ± 0.47
promoter activity interaction Z-score [6, 18]: -0.445 ± 0.3
promoter activity interaction Z-score [6, 19]: 0.0528 ± 0.23
promoter activity interaction Z-score [6, 20]: -0.275 ± 0.55
promoter activity interaction Z-score [6, 21]: -1.04 ± 0.42
promoter activity interaction Z-score [6, 22]: -0.899 ± 0.71
